Sampled rows, rich in hits. Any-hit rate of the full collection: about 3%.
p53null 32C kill – selectivity test: cytotoxicity in p53 null cells, permissive temperature; H1299-neo p53 null cells, ATP luminescence, 24 h, 32C; Potency, µM (doses to about 46.1 µM), for inactives: top-dose activity change, negative = cytotoxicity, most hits filed as cytotoxic; 55,000 tested, 0.62% active;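 note: 0% = DMSO only and -100% = full killing by 100 µM tamoxifen; nearly all actives have a fitted effect of over 55% in size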
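H1299-neo (p53-null) cells, 600/well, were pre-incubated overnight at 37C, then exposed to compounds at up to 46 uM for 24 hr at 32C. Viability was measured as ATP content by luminescence, and AC50 values came from Hill fits.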
S16 F2sN tox – S16 Schwann cell cytotoxicity; S16 Pmp22-F2sN Schwann cells viability, CellTiter-Glo, 24 h; AID 1508642; Potency, µM (series often up to 57.5 µM), without a hit: top-dose activity change, negative = cytotoxicity, hits mostly cytotoxic; 43,000 tested, 0.48% active; note: nearly all actives have a fitted effect of over 65% in size
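Used to flag compounds lowering reporter output through toxicity, this quantitative HTS measures ATP-based CellTiter-Glo luminescence in S16 Pmp22-F2sN Schwann cells after 24 h compound exposure at 37C.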
SKOV3 invasion – inhibitors of ovarian cancer cell adhesion and invasion in omental model; 46,000 tested, 0.1% active; Potency, µM (titrated, usually from 45.8 µM), inactives show at the highest dose activity change, negative = inhibition, hits mostly inhibitors; SKOV3ip1-GFP adhesion/invasion on 3D omental model, fluorescence; AID 1963576;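 note: plate controls were DMSO wells for no effect and tomatine positive control wells for full effect; nearly all actives have a fitted effect of over 65% in size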
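Adhesion/invasion was scored as fixed GFP-labeled SKOV3ip1 cell counts (488/509 nm), normalized to DMSO and tomatine controls. Cancer cells in serum-free medium, with four compound doses (0.36-46 umol/L), sat 2 hr at RT then 16 hr at 37 C on a 48 hr fibroblast/mesothelial/ECM culture.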
p53null 39C kill – selectivity test: cytotoxicity in p53 null cells, nonpermissive temperature. H1299 p53-null (neo) cells, 39C, ATPlite viability, 24 h. Potency, µM (highest dose often 46.1 µM), for the others: at the highest dose activity, negative = cell killing, hits mostly cytotoxic. 55,000 tested, 0.97% active;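 note: 0% = DMSO only and -100% = full killing by 100 µM tamoxifen; nearly all actives have a fitted effect of over 50% in size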
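ATP-luminescence viability readout (ATPlite, 20 min RT) after 24 hr compound treatment at 39C of H1299-neo or H1299-p53A138V cells; titration up to 46 uM; normalized to DMSO and 100 uM tamoxifen; Hill-fit AC50.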
PMP22 txn – PMP22 gene transcription modulation; 43,000 tested, 2% active; S16 Pmp22-F2sN Schwann cells (luciferase reporters placed in the Pmp22 gene), FLuc/NLuc coincidence luminescence, 24 h; Potency, µM (series often up to 57.5 µM), without a hit: at the highest dose activity change, negative = inhibition, most hits filed as inhibitors; active = clear falling dose curves in both reporters; inconclusive = both reporters move, but less clearly or upward; inactive = either reporter flat; the % is the NLuc reporter signal
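qHTS, 1536-well. Cells seeded, compounds added by pin tool, 24 h 37C. Nano-Glo reagent 1 (lysis/FLuc), 10 min RT, read; Stop&Glo, 10 min RT, read NLuc.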
pS6 MEF inh – inhibitors of mTORC1 signaling in Tsc2-/- p53-/- MEF cells; Potency, µM (top dose mostly 38.3 µM), for inactives: at the top dose activity change, negative = inhibition, most hits filed as inhibitors; 44,000 tested, 0.78% active; Tsc2-/- p53-/- MEF, phospho-rpS6 immunofluorescence/PI, 24 h; AID 493208;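 note: plate controls were DMSO for no effect and rapamycin for full effect; nearly all actives have a fitted effect of over 50% in size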
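Readout is phospho-S6 Alexa 488 signal normalized to PI per well, reported as % active cells with thresholds set from rapamycin (7.5 nM) and DMSO controls. Cells: Tsc2-/-, p53-/- MEFs, 24 hrs compound at 37 C; PI cell number serves as viability.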
Active calls of the source: *; i = inactive; u = inconclusive; x = not tested or not shown; [ ] = remark or other dose. Unless noted, calls come from the whole dose curve; as a rule, active = well fitted curve in the direction sought with a large enough effect; inconclusive = small, poorly fitted or top-dose-only effect, or another doubt; inactive = no such curve, though single readings can be large; an effect the other way counts as inactive or inconclusive. Unless noted, % is set by controls: 0 for no effect and ±100 for the full control effect; potency is the fitted concentration of half-maximal effect.

SMILES	p53null 32C kill	S16 F2sN tox	SKOV3 invasion	p53null 39C kill	PMP22 txn	pS6 MEF inh
O=C1NC(O)CCN1[C@@H]1O[C@H](CO)[C@H](O)[C@H]1O (some centres undefined)	x	x	-15.1%	x	x	x
CCCN(CCC)C(=O)CSc1c2c(nc3ccc(Cl)cc13)CCCC2	-26.0%	26.9%	i	u	u	-12.0%
CCOC(=O)N1CCN(Cc2nc3cc(NC(=O)c4ccc(F)cc4)ccc3n2C(C)C)CC1	-3.9%	u	-7.1%	-3.4%	u	u
Cn1c(C(=O)NCCc2ccccc2)cc2sc(Cl)cc21	11.2µM*	-4.6%	0.6%	7.94µM*	14.3%	0.1%
CCN(CCN(C)C)C(=O)C1CCN(S(=O)(=O)c2c(C)noc2/C=C/c2ccccc2F)CC1	9.5%	u	-1.7%	u	u	18.5µM*
COc1ccc(S(=O)(=O)N(C(=O)c2ccncc2)c2ccc3oc(C)c(C(C)=O)c3c2)cc1	1.5%	u	u	u	12.6µM*	18.5µM*
COc1ccc(-c2nc3ccccc3n2Cc2ccc(C(C)C)cc2)cc1	9.4%	u	i	u	-17.8%	-10.9%
COc1ccc(-c2cc(C(F)(F)F)nc(SCCC(=O)Nc3ccccc3F)n2)cc1	-5.3%	-4.3%	0.3%	-19.4%	-12.8%	0.6%
CC(C)(C)OC(=O)N1CCC(c2c(C(=O)NCCN3CCC(Cc4ccccc4)CC3)cnn2-c2ccc(F)cc2)CC1	u	u	u	25.1µM*	u	u
CN1CCc2c(sc(NC(=O)CSc3ccccc3)c2-c2nc3ccccc3s2)C1	-15.9%	1.8%	-7.0%	u	u	u
CC(=O)NC(CS)C(=O)O (centres undefined)	x	x	-22.9%	x	x	x
CC(C)(O)[C@H]1CC[C@@](C)([C@H]2[C@@H](O)C[C@@]3(C)[C@@H]4C[C@H](O[C@@H]5O[C@H](CO)[C@@H](O)[C@H](O)[C@@H]5O)[C@H]5C(C)(C)[C@@H](O[C@@H]6OC[C@@H](O)[C@H](O)[C@@H]6O)CC[C@@]56C[C@@]46CC[C@]23C)O1	x	x	4.8%	x	x	x
CC(=O)NC1=C(NC2CCS(=O)(=O)C2)C(=O)c2ccccc2C1=O (centres undefined)	11.2µM*	x	x	u	x	x
O=C(Nc1ccc2nn(-c3ccccc3)nc2c1)c1ccco1	-24.7%	x	x	-29.2%	x	x
Cc1ccccc1N1CC(c2nc3ccccc3n2CCC2CCCCC2)CC1=O (centres undefined)	-9.5%	-16.5%	u	-2.6%	u	1.4%
Oc1ccc(C2=Cc3ccc(O)cc3OC2)cc1	x	x	4.5%	x	x	x
COc1ccc2nc3sc(C(=O)Nc4cc(Cl)c(OC)cc4OC)cc3cc2c1	-9.4%	2.8%	0.4%	10µM*	-5.9%	4.2%
COc1ccc(NC(=O)c2oc3ccc4c(c3c2C)C(=O)CC(C)(C)O4)cc1OC	12.6µM*	5.8%	5.7%	3.16µM*	u	1.0%
C[C@]12C=CC(=O)C=C1CC[C@@H]1[C@@H]2[C@@H](O)C[C@@]2(C)[C@@H]1CC[C@]2(O)C(=O)CO	x	x	8.9%	x	x	x
Cc1ccc2scc(N3CCC(C)CC3)c(=O)c2c1	u	-1.1%	-22.0%	20µM*	u	4.4%
Nc1ccc2nc(-c3ccc(O)cc3)sc2c1	2.51µM*	-28.8%	0.4%	1.26µM*	u	-7.4%
Cc1ccc2nc(-c3ccc(N4CCOCC4)cc3)c(Nc3ccccc3C)n2c1	u	-17.5%	-26.1%	5.01µM*	u	-2.3%
COc1ccc(-c2ccc(CCC(=O)O)n2-c2ccccc2O)cc1	-10.1%	3.8%	-10.0%	-26.5%	-54.2%	13.1µM*
CS(=O)(=O)c1ccc(C(=O)Nc2ccc(Cl)c(-c3ccccn3)c2)c(Cl)c1	x	x	-5.4%	x	x	x
CN(C)CCC=C1c2ccccc2COc2ccc(CC(=O)O)cc21	x	x	0.9%	x	x	x
SMILES	p53null 32C kill	S16 F2sN tox	SKOV3 invasion	p53null 39C kill	PMP22 txn	pS6 MEF inh
CC(=O)NCCC(=O)N[C@@H](CCC(N)=O)C(=O)N[C@@H](CO)C(=O)N[C@@H](CCC(N)=O)C(=O)N[C@@H](CCC(N)=O)C(=O)N[C@H](C(=O)N[C@@H](Cc1ccccc1)C(=O)N[C@]1(C)CCCCCCC=CCCC[C@@](C)(C(=O)N[C@@H](CCC(N)=O)C(=O)N[C@@H](CC(N)=O)C(N)=O)NC(=O)[C@H](CC(C)C)NC(=O)[C@H](CC(C)C)NC(=O)[C@@H](CCCNC(=N)N)NC(=O)[C@H](Cc2c[nH]c3ccccc23)NC(=O)[C@H](CC(C)C)NC(=O)[C@H](CC(N)=O)NC1=O)[C@H](C)O	x	x	-5.0%	x	x	x
COc1ccc(-n2ncc3c(N4CCCCC4)ncnc32)cc1	2.51µM*	x	x	3.98µM*	x	x
C#CCn1c(=NC(=O)c2ccc3c(c2)OCCO3)sc2cc(OC)c(OC)cc21	5.6%	2.9%	-3.3%	-14.7%	u	14.2%
COc1c(Cl)cc(C(=O)Nc2cccc(-c3nc4ccccc4[nH]3)c2)cc1Cl	u	5.5%	u	u	u	4.6%
COc1ccc(C(=O)Nc2ccc3nc(N4CCC(C)CC4)cc(C)c3c2)cc1	u	13.7%	-0.5%	u	-7.3%	-7.5%
O=C(Nc1ccc(F)cc1)c1ncn(-c2ccccc2)n1	u	-18.0%	-0.8%	31.6µM*	u	-6.3%
Cc1cnn(C)c1C(=O)Nc1cc(Nc2ccc3c(C=Cc4ccccn4)n[nH]c3c2)ccc1F	x	x	12.9%	x	x	x
O=C(CCCc1ccccc1)c1ccc2c(c1)OCCO2	10µM*	x	x	12.6µM*	x	x
OCCn1cc(-c2cnc3nnn(Cc4ccc5ncccc5c4)c3n2)cn1	x	x	-21.7%	x	x	x
COc1cc(CNc2ccc3[nH]c(=O)[nH]c3c2)cc(Br)c1OCc1ccc(F)cc1	-29.2%	u	-7.3%	-15.1%	1.89µM*	-20.5%
Cc1cccc(N2CCN(C(=O)c3ccc4c(c3)N(Cc3ccccc3F)C(=O)c3ccccc3S4=O)CC2C)c1 (centres undefined)	-0.8%	10.9%	i	1.1%	9.04µM*	-9.6%
CCOc1ccc(-c2nonc2NC(=O)c2oc3ccc(Br)cc3c2C)cc1	12.6µM*	-14.9%	-3.8%	u	u	-22.9%
O=C(CSCc1cc(=O)c2ccccc2[nH]1)Nc1cccc(C(F)(F)F)c1	-7.6%	2.7%	11.4%	-5.5%	3.3%	0.5%
N#C/C(=C\c1ccc(-c2ccc(F)cc2F)o1)c1nc2ccccc2[nH]1	u	1.8%	-3.5%	u	u	13.1µM*
O=C(Nc1nc2c(s1)CCCC2)c1ccc2ncsc2c1	12.6µM*	x	x	11.2µM*	x	x
Cc1cccc(C)c1OCC(=O)Nc1c(C(=O)c2ccccc2)oc2ccccc12	1.0%	5.9%	10µM*	-19.2%	-21.8%	-9.0%

Screens deposited in PubChem by National Center for Advancing Translational Sciences (NCATS).
